# DT40 TDP1 no CPT – qHTS for Inhibitors of human tyrosyl-DNA phosphodiesterase 1 (TDP1): qHTS in cells in absence of CPT. DT40 Tdp1-/- hTDP1 cells, no CPT, ATP luminescence, 48 h. 15% of 420,000 active. Potency, µM (highest dose often 46.2 µM), for the others: at the highest dose activity change, negative = growth inhibition, hits mostly inhibitors; further: potency means the concentration at half of the fitted maximal effect; nearly all actives have a fitted effect of over 55% in size
#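 Luminescent ATP content (CellTiter-Glo) served as the growth readout. Knockout chicken DT40 cells expressing human TDP1 were exposed to compounds without camptothecin for a minimum 48 hr at 37 °C.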
# IL-1B inflam inh – inhibitors of inflammasome signaling (IL-1 beta secretion) | THP-1 LPS/ATP IL-1B secretion, AlphaLISA, 16 h; hits give low values | activity change, % at 57.5 µM | 4.7% of 360,000 active; in the data active means activity change below about -50%; inconclusive means mostly about -30% to -49%
#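 THP-1 cells pretreated 1 hr with compounds (up to 57.5 uM final), then stimulated with LPS (250 ng/mL final) plus ATP (1.25 mM final); secreted IL-1B measured by AlphaLISA after 16 hr, decreased signal indicating inhibition.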
# HT1080NT lethal – kills 2HG-producing HT-1080-NT fibrosarcoma cells. HT-1080-NT fibrosarcoma viability, CellTiter-Glo ATP luminescence, 48 h. Potency, µM (highest dose often 46.1 µM), for inactives: at the top dose activity, negative = less viability, usual class: cytotoxic. 1.6% of 360,000 active;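 further: NT is the 2HG producing partner of a matched IDH1 knockdown line; potency means the concentration at half of the fitted maximal effect; 0% = DMSO-treated cells and -100% = media-only wells without cells; nearly all actives have a fitted effect of over 55% in size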
#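 HT-1080-NT; 750 cells/well; 5% FBS RPMI; 48 h compound, 37 degrees C; CellTiter-Glo luminescence; curve fitting and curve-class assignment.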
# DT40 TDP1 CPT – DT40-hTDP1 cell growth loss with CPT; chicken DT40 Tdp1-/-;hTDP1 cells + 20 nM CPT, ATP luminescence, 48 h; 12% of 420,000 active; Potency, µM (top dose mostly 46.2 µM), for the others: at the highest dose activity change, negative = growth inhibition, hits mostly inhibitors; AID 686979; further: potency means the concentration at half of the fitted maximal effect; nearly all actives have a fitted effect of over 55% in size
#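 Chicken DT40 Tdp1-/- cells stably complemented with human TDP1 were seeded at 400 cells/well in medium containing 20 nM camptothecin, exposed to pin-transferred compounds, and grown at 37 °C for at least 48 hr. Viability was read as ATP luminescence.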
# HT1080 IDH1KD tx – kills HT-1080 cells with IDH1 knockdown; 2% of 360,000 active; HT-1080 IDH1 knockdown viability, ATP luminescence, 48 h; Potency, µM (top dose mostly 46.1 µM), for the others: at the highest dose activity, negative = toxicity, most hits filed as cytotoxic;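 further: potency means the concentration at half of the fitted maximal effect; 0% = DMSO wells and -100% = cell-free medium wells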
#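 Cytotoxicity counter-line: IDH1KD HT-1080, 48 h, CellTiter-Glo. Curves classed by r2, magnitude and activity.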
# The depositor's hits bear a star; ? = inconclusive; . = not tested or not shown; [ ] = another dose, or the depositor's remark. An excerpt weighted towards active compounds, which were near 19% of everything screened. Unless noted, the call rests on the fitted dose curve; in most records, active means well fitted curve in the direction sought with a large enough effect; inconclusive means small, poorly fitted or top-dose-only effect, or another doubt; inactive means no such curve, though single readings can be large; an effect the other way counts as inactive or inconclusive. Unless noted, on the % scale 0 is the no-effect control and ±100 the full control effect.
SMILES,DT40 TDP1 no CPT,IL-1B inflam inh,HT1080NT lethal,DT40 TDP1 CPT,HT1080 IDH1KD tx
CCC1COCCS(=O)(=O)N1Cc1cccc(Cl)c1 (configuration not stated),?,0.7,12.6%,?,10.2%
O=C(NCc1cccnc1)c1c[nH]c2cc3c(cc2c1=O)OCCO3,5.8µM*,-24.0,-14.8%,10.3µM*,?
O=C(N[C@H]1C/C=C\C[C@H](CC(=O)N(CCO)Cc2ccccc2)C(=O)N[C@@H](c2ccccc2)COC1=O)OCC1c2ccccc2-c2ccccc21,13µM*,-2.7,-1.1%,7.31µM*,-12.3%
CCOCCCNC(=O)c1ccc2c(c1)ncn2-c1cccc(C)c1,?,?,-22.7%,?,-16.3%
CC(C)(C)NC(=O)CN(C(=O)c1csnn1)c1cccc2c1CCCC2,-21.8%,12.4,6.2%,-4.5%,13.2%
CCCCNC(=O)CSc1nc2cc3c(cc2c(=O)n1CCC(=O)NCCc1ccc(OC)c(OC)c1)OCO3,-19.1%,-12.4,11.1%,?,4.3%
CCOC(=O)N1CCN(S(=O)(=O)N(C)C)CC1,-16.6%,10.0,-1.4%,-1.5%,-0.1%
O=C1N/C(=N\N=C\c2ccccn2)SC1Cc1cccc(SC(F)F)c1 (configuration not stated),5.8µM*,6.2,-6.0%,7.31µM*,?
Cn1nnnc1SCCCNCc1cc(Cl)ccc1OCc1ccccc1F,8.2µM*,.,.,20.6µM*,.
CN(C(=O)COC(=O)/C=C/c1ccc2ccccc2n1)c1c(N)n(Cc2ccccc2)c(=O)[nH]c1=O,?,-55.5*,-0.2%,?,5.8%
COc1ccc(Nc2nc(-c3cc4cccc(OC)c4oc3=O)cs2)cc1,20.6µM*,12.5,-9.3%,?,-4.5%
CC1=NN(Cc2ccccc2)C(=O)C1C(c1ccccc1)C(C#N)C#N (configuration not stated),25.9µM*,-3.1,-15.8%,20.6µM*,-11.1%
COC(=O)/C=C/c1ccc(OC(=O)OC)c(OC(=O)OC)c1,?,14.8,1.8%,-21.9%,-2.3%
Cc1cc(C)cc(NC(=O)[C@H](Cc2c[nH]c3ccccc23)NC(=O)[C@@H]2Cc3ccccc3CN2)c1,?,23.8,?,?,?
O=C(NCc1cccs1)C(=O)NCC1OCCCN1S(=O)(=O)c1cc(F)ccc1F (configuration not stated),-22.3%,17.1,1.4%,4.5%,1.0%
Cc1cc(NC(=O)Cc2ccccc2[N+](=O)[O-])no1,?,11.3,4.7%,?,0.6%
c1ccc(-c2nnc(-c3ccccn3)nn2)nc1,?,3.3,-8.7%,14.6µM*,-13.4%
C[C@H](CO)N1C[C@H](C)[C@@H](CN(C)S(=O)(=O)c2cn(C)cn2)Oc2c(NC(=O)Nc3ccc(C(F)(F)F)cc3)cccc2C1=O,-86.0%,11.5,1.5%,?,-2.5%
CN(C)S(=O)(=O)c1ccc(NC(=O)CCCNC(=O)c2ccc(Cl)cc2)cc1,-15.8%,10.8,-4.4%,-27.6%,-1.3%
COc1cc(CNCCSc2nnnn2C)ccc1OCc1ccc(F)cc1,20.6µM*,.,.,18.4µM*,.
Cc1ccc(N(C)S(=O)(=O)c2ccc(-c3cc(C)no3)s2)cc1,-82.7%,3.8,-25.7%,6.51µM*,?
CCOc1ccc(NCc2cccn2-c2nnc(N3CCC(C(=O)NCc4cccc(OC)c4)CC3)s2)cc1,6.51µM*,.,.,?,.
Cc1ccc(NC(=O)C(C)n2nnc3sc4c(c3c2=O)CCCC4)cc1Cl (configuration not stated),14.6µM*,.,.,?,.
COc1ccccc1NC(=O)c1cc(S(=O)(=O)N2CCCCCC2)ccc1F,?,?,-6.1%,?,-4.6%

# Bioassay records from PubChem BioAssay.
